Screening results: PubChem, Broad Institute
Only a selection was taken, and hits are over-represented in it overall.
CD40 NFkB inh: CD40 pathway inhibition in BL2 cells. inhibition, % at 10 µM. 0.94% of 83,000 active. BL2 NF-kB luciferase reporter, CD40L-induced, 4 h;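 active = mean inhibition of at least 50% with a set share of replicates also reaching that level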;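 note: 0% = neutral control wells and 100% = IKK inhibitor VII at 50 µM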
The depositor's hits bear a star; i = inactive; + = active, no number; ! = not confirmed by another sample; [ ] = remark or other dose.

SMILES	CD40 NFkB inh
CC(=O)Nc1ccc2c(c1)CC(=O)N(C)C[C@@H](C)[C@@H](CN(C)C)O2	-2
Cc1ccccc1-c1ccc(C2[C@@H]3CN(Cc4ccc5c(c4)OCO5)C[C@H]2N3)cc1 (some centres not stated)	9[25 µM]
O=C(NC1CCCCNC1=O)c1ccccc1 (configuration not stated)	-11
CN1C[C@@H]2[C@H](c3ccccc31)[C@H](CO)N2Cc1ccccc1Cl	1[25 µM]
C[C@H](CO)N1C[C@H](C)[C@H](CN(C)C(=O)Oc2ccccc2)OCc2cn(nn2)CCCC1=O	-3
Cc1cccc(-c2ccc([C@H]3[C@@H](CO)N4CCCCN(S(=O)(=O)c5ccccc5F)C[C@@H]34)cc2)c1	-1[25 µM]
O=C(C[C@@H]1CC[C@H]2[C@@H](COC[C@H](O)CN2Cc2nccs2)O1)N1CCC(Cc2ccccc2)CC1	11[25 µM]
C[C@@H]1CCCCO[C@@H](CN(C)C(=O)NC2CCCCC2)[C@H](C)CN([C@H](C)CO)C(=O)c2cc(N(C)C)ccc2O1	-8[25 µM]
COc1cccc(-c2ccc(C3[C@@H]4CN(C(=O)C5CC5)C[C@H]3N4)cc2)c1 (some centres not stated)	63*!
O=C(Nc1ccccn1)c1ccc(-c2ccccc2)cc1	113*
COC(=O)c1nn(-c2ccccc2)c(-c2ccccc2)c1C(=O)c1ccccc1	7
CCNC(=O)[C@H]1[C@H](CO)[C@H]2Cn3c(cccc3=O)[C@@H]1N2CCC(F)(F)F	-7[25 µM]
COc1ccc(C(=O)NCCN(C)C)c2nc3ccccc3cc12	i
O=C(CCS(=O)(=O)c1ccccc1)Nc1ccc(N2CCOCC2)cc1	-25
C/C=C/c1ccc(C2[C@@H]3CN(C(=O)Nc4ccccc4F)C[C@H]2N3)cc1 (some centres not stated)	-4[25 µM]
CC(OC(=O)c1ccccn1)C(=O)Nc1ccc2c(c1)OCCO2 (configuration not stated)	-1
O=C(C1CCC1)N1CCc2cc(S(=O)(=O)N3CCCCC3)ccc21	+
Cc1nnnn1/C(=C\c1ccccc1)C(=O)OCC(=O)Nc1ccc(Cl)cc1F	78*
C[C@H]1CN([C@@H](C)CO)C(=O)c2c(c3ccccc3n2C)-c2ccccc2CO[C@@H]1CN(C)S(=O)(=O)c1ccc([N+](=O)[O-])cc1	50*[25 µM]
Cc1[nH]c2ccccc2c1C(c1ccccn1)N1CCC(C(N)=O)CC1 (configuration not stated)	62*
COc1nnc(-c2ccc(C)c(S(=O)(=O)NCC3CCCO3)c2)c2ccccc12 (configuration not stated)	0
C[C@H](CO)N1C[C@H](C)[C@@H](CN(C)Cc2ccc(Oc3ccccc3)cc2)Oc2c(NC(=O)c3ccncc3)cccc2C1=O	34
Cc1ccc(C)c(N(CC(=O)N(C)C)S(C)(=O)=O)c1	4
CCCNC(=O)N1CC2(C1)CN(C(=O)Nc1ccc(F)cc1)[C@@H](CO)c1[nH]c3cc(OC)ccc3c12	-10[25 µM]
CS(=O)(=O)Nc1ccc2c(c1)[C@H]1C[C@@H](CC(=O)NCCc3ccccc3)O[C@H](CO)[C@H]1O2	-4[25 µM]
SMILES	CD40 NFkB inh
CC(C)NC(=O)N1[C@H](C#N)[C@@H](c2ccc(C#CC3CCCC3)cc2)[C@H]1CO	-2
COc1ccc2[nH]c3c(NCCCN4CCCC4=O)ncnc3c2c1	-32
Cc1ccccc1-c1ccc2c(c1)O[C@H](CN(C)C(=O)Nc1ccc(C(F)(F)F)cc1)[C@H](C)CN([C@@H](C)CO)S2(=O)=O	29[25 µM]
COc1ccc(C(=O)Nc2ccc(C(=O)OCC(=O)c3ccccc3)cc2)cc1	3
C[C@@H]1CN(C)C(=O)c2ccccc2O[C@@H]1CN(C)S(C)(=O)=O	-1
C[C@]12CCC(=O)C=C1CC[C@@H]1[C@@H]2[C@@H](O)C[C@@]2(C)[C@H]1CC[C@]2(O)C(=O)COC(=O)CCC(=O)O	24
C(=C\c1ccc2ccccc2n1)/c1ccccc1	28
CN1C(=O)c2cc(NC(=O)C3CCCCC3)ccc2OC[C@H]2O[C@H](CC(=O)NC3CCCC3)CC[C@H]21	8
C[C@H]1CN([C@@H](C)CO)C(=O)c2cccc(NS(=O)(=O)c3ccc(F)cc3)c2O[C@@H]1CN(C)S(=O)(=O)c1cccs1	-5[25 µM]
c1ccc(-c2nc(-c3ccccn3)no2)cc1	87*
O=C(Nc1ccccc1Cl)N1[C@@H]2CNC[C@H]1C2c1ccc(-c2ccccc2)cc1 (some centres not stated)	4
COc1cc(/C=C/c2ccc(OC)cc2OC)cc(OC)c1	-22[25 µM]
C/C=C/c1ccc([C@@H]2[C@H](CO)N(Cc3cncnc3)C23CN(C(=O)COC)C3)cc1	-9[25 µM]
Cn1cnc([N+](=O)[O-])c1Cl	12
CC(=O)c1ccc(-c2nc3ccccc3n2C)o1	-65
Cc1ccccc1S(=O)(=O)N[C@@H]1CC[C@H](CCn2cc(Cc3ccccc3)nn2)O[C@H]1CO	4
O=C(Nc1nc2ccccc2s1)c1ccc(F)cc1	-80
COc1ccc(C(=O)OCC(=O)Nc2ccc(OC)c(S(=O)(=O)N3CCCCC3)c2)cc1[N+](=O)[O-]	5
c1ccc2c(c1)oc1c(Nc3ccc4c(c3)OCCO4)ncnc12	-70
Cc1noc(C)c1S(=O)(=O)N(C)C[C@@H]1OCc2ccccc2-c2c(n(C)c3ccccc23)C(=O)N([C@@H](C)CO)C[C@H]1C	46[25 µM]
CC(C)Cc1ccc(C(C)CC2=CCC(CN(C)C)C2=O)cc1 (configuration not stated)	94*
CCOC(=O)CC(S(=O)(=O)c1ccccc1)S(=O)(=O)c1ccccc1	97*
O=C(Nc1ccc(F)cc1)N1C[C@@H]2N[C@H](C1)C2c1ccc(/C=C/c2ccccc2)cc1 (some centres not stated)	25[25 µM]
CCCCCCCCCCCC1C(=O)C(=O)CC(=O)C1=O	0[25 µM]
c1ccc(OCCNc2ccn3nc(-c4ccccc4)cc3n2)cc1	-62
SMILES	CD40 NFkB inh
O=C1N[C@H](Cc2ccccc2)COCc2cn(nn2)CC[C@@H]1Cc1cccc(F)c1	-5[25 µM]
O=C(c1ccc(Cl)c(Cl)c1)N1CCC(O)(CN2CCOCC2)CC1	6
Cc1ccccc1-c1ccc(C2[C@@H]3CN(C(=O)Nc4ccc(F)cc4)C[C@H]2N3)cc1 (some centres not stated)	37[25 µM]
N#Cc1ccc(-c2ccc(C3[C@@H]4CN(C(=O)c5cccnc5)C[C@H]3N4)cc2)cc1 (some centres not stated)	2[25 µM]
O=C(C[C@@H]1CC[C@H]2[C@@H](COC[C@@H](O)CN2C(=O)c2cccnc2)O1)NCC1CC1	-3[25 µM]
Cc1ccc(-c2ccc([C@H]3[C@H]4CN(C(=O)NC(C)C)CC(=O)N4[C@H]3CO)cc2)cc1	5[25 µM]
Cc1ccc(OCCn2cnc3c(N)ncnc32)cc1	84*
